Inconclusive results are not listed. Where a call stands in place of a potency, no number is given. Unmarked numbers belong to inactive results. Active and inactive are the calls of the source. Unless noted, calls follow the shape of the dose curve; as a rule, active = well fitted curve in the direction sought with a large enough effect in the repeat runs; inconclusive = weak or mixed curves; inactive = no such curve, though single readings can be large; an effect the other way counts as inactive or inconclusive.
Legend:
[1] = qHTS assay to identify small molecule agonists of the RXR signaling pathway - cell viability counter screen (AID 1159529);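 also: HEK 293T cells carrying an RXR-alpha UAS beta-lactamase reporter; series mostly up to about 77 µM; nearly all actives have a fitted effect of over 50% in size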
In short: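 Tox21 10K compounds were tested for cytotoxicity against GeneBLAzer RXR-alpha HEK 293T cells grown in 2% charcoal-stripped FBS. Exposure lasted 16 hr at 37 C, 5% CO2; viability read by CellTiter-Glo luminescence.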

[2] = qHTS assay to identify small molecule antagonists of the retinoid acid receptor (RAR) signaling pathway - cell viability counter screen (AID 1159551); also: nearly all actives have a fitted effect of over 35% in size
In short: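 In this counter screen, the RARE-luciferase line C3RL4 was exposed for 6 h at 37 C and 5% CO2 to compounds with retinol at 1 uM final. Cellular ATP, read by luminescence, served as the viability measure.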

[3] = qHTS assay to identify small molecule antagonists of the retinoic acid receptor (RAR) signaling pathway (AID 1159552; also: nearly all actives have a fitted effect of over 50% in size)
In short: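 Overnight-plated C3RL4 reporter cells get compound, then retinol to 1 uM final; plates sit 6 hr at 37 C, 5% CO2. A luciferase reagent is added and light output recorded after 30 min at room temperature.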

[4] = qHTS assay to identify small molecule agonists of the retinoic acid receptor (RAR) signaling pathway (AID 1159553)
In short: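 In this cell-based screen, 1,000 C3RL4 cells per well were cultured overnight, dosed with test chemicals in DMSO for 6 hr, and assessed for RARE luciferase luminescence.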

[5] = qHTS assay to identify small molecule antagonists of the estrogen related receptor (ERR) signaling pathway from Tox21 library - cell viability counter screen (AID 1224834); also: nearly all actives have a fitted effect of over 30% in size
In short: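 Counter screen run in ERR cells (2,000 cells/well): cells pre-incubated 6 h, then treated with compounds for 17.5 h at 37 C. Fluorescence was read 30 min after CellTiter-Fluor addition.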

[6] = biological target: Luciferin 4-monooxygenase (Photinus pyralis) (UniProt P08659); test: qHTS assay to identify small molecule inhibitors of firefly luciferase (AID 1224835); also: series mostly up to about 120 µM; nearly all actives have a fitted effect of over 25% in size
In short: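 Quantitative HTS format; KM concentrations of both substrates. Purified P. pyralis FLuc activity quantified from luminescence images.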

[7] = qHTS assay to identify small molecule antagonists of the constitutive androstane receptor (CAR) signaling pathway - cell viability counter screen (AID 1224837); also: series mostly up to about 92 µM; nearly all actives have a fitted effect of over 45% in size
In short: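 CITCO at 50 nM final was added alongside compounds (15 concentrations) to double-stable hCAR/CYP2B6-2.2kb HepG2 cells. Following 23 hr at 37 C, cell viability was quantified by CellTiter-Fluor fluorescence intensity.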

[8] = biological target: Nuclear receptor subfamily 1 group I member 3 (Homo sapiens) (UniProt Q14994); test: qHTS assay to identify small molecule antagonists of the constitutive androstane receptor (CAR) signaling pathway (AID 1224838); also: nearly all actives have a fitted effect of over 40% in size
In short: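 Inhibition of CITCO-driven (50 nM final) CYP2B6 reporter expression is measured in HepG2 cells stably carrying hCAR. Fifteen compound concentrations are applied for 24 h at 37 C, followed by luciferase luminescence.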

[9] = biological target: Nuclear receptor subfamily 1 group I member 3 (Homo sapiens) (UniProt Q14994); test: qHTS assay to identify small molecule agonists of the constitutive androstane receptor (CAR) signaling pathway (AID 1224839); also: nearly all actives have a fitted effect of over 15% in size; also: potency is read from the fitted curve at half-maximal effect
In short: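 Stable hCAR/CYP2B6-2.2kb HepG2 line in DMEM with 10% FBS; compounds (15 concentrations) and 0.75 uM PK11195 final, 24 h at 37 C/5% CO2, then ONE-Glo luminescence after 30 min.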

[10] = qHTS assay to identify small molecule antagonists of the estrogen related receptor signaling pathway with the pleiotropic PPARgamma coactivator (PGC) from Tox21 10K library (AID 1224841; call rule not given here; also: series mostly up to about 92 µM; actives are mostly falling curves and most rising ones were filed inactive; nearly all actives have a fitted effect of over 50% in size)
In short: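 One-Glo luminescence, measured after half an hour at room temperature, quantified reporter output of PGC/ERR cells. These had been plated at 2,000 per well, incubated 6 h, dosed with compounds in DMSO, then kept 18 h at 37 C.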

[11] = qHTS assay to identify small molecule agonists of the estrogen related receptor signaling pathway with the pleiotropic PPARgamma coactivator (PGC) from Tox21 10K library (AID 1224842); also: nearly all actives have a fitted effect of over 15% in size
In short: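 PGC/ERR reporter cells (NTP line) were seeded 2,000 per well, rested 6 h at 37 C/5% CO2, then pin-dosed with compounds in DMSO for 18 h at 37 C; luciferase read by One-Glo luminescence after 30 min at room temperature.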

[12] = biological target: Thyrotropin receptor (Homo sapiens) (UniProt P16473); test: qHTS assay to identify small molecule agonists of the thyroid stimulating hormone receptor (TSHR) signaling pathway (AID 1224843; calls by dose curve; also: nearly all actives have a fitted effect of over 45% in size)
In short: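 Compounds are titrated over 15 concentrations, in triplicate, onto TSHR-HEK293 cells seeded at 800/well. Plates sit 30 min at room temperature before cAMP-d2 and anti-cAMP cryptate are added; signal is read after a further hour.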

[13] = qHTS assay to identify small molecule agonists of the hypoxia (HIF-1) signaling pathway - cell viability counter screen (AID 1224844; calls by dose curve; also: nearly all actives have a fitted effect of over 50% in size)
In short: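 In this counter screen, HRE-bla ME-180 cell viability after 17 hrs of compound exposure at 37C was read by CellTiter-Glo luminescence, multiplexed with the beta-lactamase reporter measurement.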

[14] = qHTS assay to identify small molecule antagonists of the estrogen related receptor signaling pathway with the pleiotropic PPARgamma coactivator (PGC) from Tox21 10K library - cell viability counter screen (AID 1224840; active = well fitted cell-killing curve with a large enough effect in the repeat runs, not every such curve was filed as active; also: nearly all actives have a fitted effect of over 40% in size)
In short: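 Readout: fluorescence intensity from CellTiter-Fluor after 30 min at 37 C/5% CO2. Preceded by 17.5 h treatment of PGC/ERR cells with DMSO-dissolved compounds, added 6 h post-seeding.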

[15] = qHTS assay to identify small molecule agonists of the constitutive androstane receptor (CAR) signaling pathway - cell viability counter screen (AID 1224836); also: series mostly up to about 92 µM; nearly all actives have a fitted effect of over 45% in size
In short: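 Fluorescence from CellTiter-Fluor indicates live cells after 23 h exposure. The human hepatoma line expresses hCAR and a CYP2B6-2.2kb reporter. Incubation medium contains 0.75 uM PK11195 (final).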

Sequence of Luciferin 4-monooxygenase (Photinus pyralis) (P08659 whole entry, looked up): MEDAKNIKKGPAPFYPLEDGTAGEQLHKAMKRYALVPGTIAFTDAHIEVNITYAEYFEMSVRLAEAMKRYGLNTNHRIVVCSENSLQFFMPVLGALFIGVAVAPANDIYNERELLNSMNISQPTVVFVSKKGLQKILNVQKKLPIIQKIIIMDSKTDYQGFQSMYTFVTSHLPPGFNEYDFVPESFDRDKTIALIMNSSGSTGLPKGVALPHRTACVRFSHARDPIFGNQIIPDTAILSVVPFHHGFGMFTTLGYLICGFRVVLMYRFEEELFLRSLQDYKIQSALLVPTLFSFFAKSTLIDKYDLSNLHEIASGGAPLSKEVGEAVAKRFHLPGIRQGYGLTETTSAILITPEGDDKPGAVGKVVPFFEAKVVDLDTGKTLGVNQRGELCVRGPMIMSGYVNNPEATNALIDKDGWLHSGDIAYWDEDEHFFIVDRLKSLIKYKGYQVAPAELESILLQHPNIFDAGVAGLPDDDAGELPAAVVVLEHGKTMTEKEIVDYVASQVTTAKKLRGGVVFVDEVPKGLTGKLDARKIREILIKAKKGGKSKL
Sequence of Thyrotropin receptor (Homo sapiens) (P16473 whole entry, looked up): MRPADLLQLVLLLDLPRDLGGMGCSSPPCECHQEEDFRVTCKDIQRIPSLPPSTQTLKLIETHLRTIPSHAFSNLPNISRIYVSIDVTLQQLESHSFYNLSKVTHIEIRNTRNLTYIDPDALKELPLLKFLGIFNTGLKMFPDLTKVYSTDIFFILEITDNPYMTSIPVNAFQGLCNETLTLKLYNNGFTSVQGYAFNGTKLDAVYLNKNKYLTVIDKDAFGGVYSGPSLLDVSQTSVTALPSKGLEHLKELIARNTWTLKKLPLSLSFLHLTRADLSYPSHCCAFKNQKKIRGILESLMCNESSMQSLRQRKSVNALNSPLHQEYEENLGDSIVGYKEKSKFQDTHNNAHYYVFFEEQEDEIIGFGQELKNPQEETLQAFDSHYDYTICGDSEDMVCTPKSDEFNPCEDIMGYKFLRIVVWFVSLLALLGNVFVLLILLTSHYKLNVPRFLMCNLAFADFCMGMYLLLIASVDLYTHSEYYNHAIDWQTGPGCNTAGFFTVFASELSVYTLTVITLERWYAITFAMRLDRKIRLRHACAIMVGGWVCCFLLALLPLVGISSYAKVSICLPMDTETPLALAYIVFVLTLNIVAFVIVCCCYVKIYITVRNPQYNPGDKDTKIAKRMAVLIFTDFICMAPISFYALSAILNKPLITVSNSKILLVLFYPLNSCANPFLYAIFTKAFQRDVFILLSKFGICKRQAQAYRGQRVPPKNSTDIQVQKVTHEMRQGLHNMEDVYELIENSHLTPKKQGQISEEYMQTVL
Sequence of Nuclear receptor subfamily 1 group I member 3 (Homo sapiens) (Q14994 whole entry, looked up): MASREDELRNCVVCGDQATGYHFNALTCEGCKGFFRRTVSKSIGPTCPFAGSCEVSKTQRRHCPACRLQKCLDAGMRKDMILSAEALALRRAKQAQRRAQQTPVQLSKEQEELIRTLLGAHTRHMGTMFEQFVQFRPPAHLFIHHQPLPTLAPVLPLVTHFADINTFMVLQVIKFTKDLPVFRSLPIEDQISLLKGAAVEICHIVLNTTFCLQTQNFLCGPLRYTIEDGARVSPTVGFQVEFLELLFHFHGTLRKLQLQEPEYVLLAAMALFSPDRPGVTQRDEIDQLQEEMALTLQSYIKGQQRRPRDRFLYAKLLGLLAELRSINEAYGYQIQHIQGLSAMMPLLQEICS

| Structure (SMILES) | Potency [1] | Potency [2] | Potency [3] | Potency [4] | Potency [5] | Potency [6] | Potency [7] | Potency [8] | Potency [9] | Potency [10] | Potency [11] | Potency [12] | Potency [13] | Potency [14] | Potency [15] |
| --- | --- | --- | --- | --- | --- | --- | --- | --- | --- | --- | --- | --- | --- | --- | --- |
| OP(O)c1ccccc1 | inactive | inactive | inactive | inactive | inactive | inactive | inactive | inactive | inactive | inactive | inactive | inactive | inactive |  |  |
| CCC(CC)(CNC(=O)CCCO)c1cccc(OC)c1 | inactive | inactive | inactive | inactive | inactive | inactive | inactive | inactive | inactive | inactive | inactive | inactive | inactive | inactive |  |
| CCCCOC(C)=O | inactive | inactive | inactive | inactive | inactive | inactive |  |  |  |  |  | inactive | inactive | inactive | inactive |
| CN(C)C1CCCCC1 | inactive | inactive | inactive | inactive | inactive | inactive |  | inactive |  | inactive | inactive |  | inactive | inactive | inactive |
| O=[N+]([O-])c1cccc(CCl)c1 | inactive | inactive | inactive | inactive | inactive |  | inactive | inactive |  |  |  | inactive | inactive | inactive | inactive |
| O=P(O)(O)CN(CP(=O)(O)O)CP(=O)(O)O | inactive | inactive | inactive | inactive | inactive |  | inactive |  |  |  |  | inactive | inactive | inactive | inactive |
| Cc1ccc(Cl)c(O)c1 | inactive | inactive | inactive | inactive | inactive |  | inactive | inactive | inactive | inactive | inactive | inactive | inactive |  | inactive |
| N#CN | inactive | inactive | inactive | inactive | inactive |  | inactive | inactive | inactive |  |  |  | inactive | inactive | inactive |
| O=C(O)C(Cl)Br (configuration not stated) | inactive | inactive | inactive | inactive | inactive |  | inactive | inactive | inactive |  |  | inactive | inactive | inactive |  |
| ClCCN1CCCC1 | inactive | inactive | inactive | inactive | inactive |  | inactive | inactive |  |  |  | inactive | inactive |  | inactive |
| C=CC=O | inactive | inactive | inactive | inactive | inactive |  | inactive | inactive | inactive |  |  | inactive | inactive | inactive | inactive |
| Clc1nc(Cl)nc(Nc2ccccc2Cl)n1 | inactive | inactive | inactive | inactive | inactive |  |  | inactive | inactive | inactive | inactive | inactive | inactive | inactive | inactive |
| CCCC(C)C1(CC)C(=O)N=C(S)NC1=O (configuration not stated) | inactive | inactive | inactive | inactive | inactive |  | inactive | inactive |  |  |  |  | inactive | inactive | inactive |
| CCOP(=S)(OCC)Oc1ccc(Cl)cc1Cl | inactive | inactive | inactive | inactive | inactive |  | inactive | inactive | 27.3 µM (active) |  |  | inactive | inactive | inactive | inactive |
| O=C1CCCCC1Cl (configuration not stated) | inactive | inactive | inactive | inactive | inactive |  | inactive |  |  |  |  | inactive | inactive |  | inactive |
| CCC(=O)c1ccc(Cl)cc1 | inactive | inactive | inactive | inactive | inactive |  | inactive | inactive | inactive | inactive | inactive | inactive | inactive | inactive | inactive |
| CC(Cc1ccccc1)NCCCCl (configuration not stated) | inactive | inactive | inactive | inactive | inactive |  | inactive | inactive | inactive |  |  | inactive | inactive |  | inactive |
| CCC(C)C(C)(COC(N)=O)COC(N)=O (configuration not stated) | inactive | inactive | inactive | inactive | inactive |  | inactive | inactive |  | inactive | inactive | inactive | inactive | inactive |  |
| ClCOCCl | inactive | inactive | inactive | inactive | inactive | inactive |  |  |  |  |  | inactive | inactive | inactive |  |
